Test results published in PubChem BioAssay AID1259354 (Paczesny and Yang Labs, IUPUI and University of Michigan, 2018).
Among all 78,000 compounds or so, about 1,800 (2.3%) were called active. About 27% were inconclusive and are not listed. Cut-off read from the data, not from the text of the source: active = inhibition above about 30%; inconclusive = mostly about 10% to 28%; inactive = weaker than that. Many of the other results were omitted from the sample, so actives are more common in it than they were.

Each compound was assayed against Interleukin-1 receptor-like 1 (Homo sapiens) (UniProt Q01638) (assay: inhibitors of human ST2 (IL1RL1) binding to IL-33, primary screen, biochemical, AlphaLISA (AID 1259354)). Details: AlphaLISA ST2-Fc/biotin-IL-33 interaction, 1 h; at 17 µM, stronger effect = higher value.
Interleukin-1 receptor-like 1 (Homo sapiens), sequence (Q01638 whole entry, looked up): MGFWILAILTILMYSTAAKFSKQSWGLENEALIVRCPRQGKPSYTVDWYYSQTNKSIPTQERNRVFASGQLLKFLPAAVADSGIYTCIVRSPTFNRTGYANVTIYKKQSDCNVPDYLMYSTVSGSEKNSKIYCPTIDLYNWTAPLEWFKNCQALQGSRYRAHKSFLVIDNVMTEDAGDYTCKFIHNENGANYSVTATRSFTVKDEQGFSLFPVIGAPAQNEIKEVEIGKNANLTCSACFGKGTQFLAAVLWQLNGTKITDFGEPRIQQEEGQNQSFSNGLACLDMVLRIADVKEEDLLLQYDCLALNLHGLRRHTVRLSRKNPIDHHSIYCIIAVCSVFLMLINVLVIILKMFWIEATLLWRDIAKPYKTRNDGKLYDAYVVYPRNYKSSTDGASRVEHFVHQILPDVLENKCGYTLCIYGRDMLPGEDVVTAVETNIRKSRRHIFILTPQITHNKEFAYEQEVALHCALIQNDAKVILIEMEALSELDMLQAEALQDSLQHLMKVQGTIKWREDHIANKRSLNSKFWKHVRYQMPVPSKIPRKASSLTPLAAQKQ

Structure (SMILES) | inhibition
O=C(CCn1cnnn1)NCc1cnn2ccccc12 | 30% (active)
O=C(NC[C@H]1O[C@@H](CO)[C@@H](O)[C@H]1N1CCc2ccccc2C1)Nc1ccccc1 | inactive
COC(=O)CNS(=O)(=O)c1ccc(OC)cc1 | inactive
Cc1cc(C)c(C#N)c(SCC(=O)c2ccc3c(c2)OCO3)n1 | inactive
CN1CCN(C(=O)CC2(c3ccccc3Cl)CC(=O)N(C3CCCC3)C2=O)[C@@H](c2ccccc2)C1 (some centres undefined) | inactive
Cc1cccc(C)c1NC(=O)c1ccc(F)cc1 | inactive
OCc1ccc(CN2CCC(n3cc(C4CCCCC4)nn3)CC2)o1 | inactive
Cc1ccc(N2NC(=O)/C(=C/c3ccc4c(c3)OCO4)C2=O)cc1Cl | inactive
O=C(CN1C(=O)C2CCCCN2C(=O)c2ccccc21)NCC1CCCO1 (centres undefined) | inactive
Cn1c(=O)c2c(nc(N3CCCCCC3)n2CC(O)COc2ccc(Cl)cc2)n(C)c1=O (centres undefined) | inactive
CC(c1cccs1)N(C)Cc1ccc(C#CC(C)(C)O)s1 (centres undefined) | inactive
CCOc1ccc(NC(=O)C2CCN(S(=O)(=O)c3ccc(OC)c(OC)c3)CC2)cc1 | inactive
COc1cc(OC)cc(C(=O)N2c3ccccc3Sc3ccccc32)c1 | inactive
CCc1ccc(NC(=O)c2ccc(CN3CCOCC3)cc2)cc1 | inactive
O=C(Cn1nc(-c2ccccc2)ccc1=O)NCCN1CCOCC1 | inactive
CSCCC(NS(=O)(=O)c1cccc2nsnc12)C(=O)O (centres undefined) | inactive
CC1CCN(S(=O)(=O)c2ccc(Cl)c(C(=O)Nc3ccccc3[N+](=O)[O-])c2)CC1 | 34% (active)
Cc1ccc2ncc(NC(=O)c3cccs3)c(=O)n2c1 | 83% (active)
COc1ccc2cc(-c3ccccc3NC(=O)CN)ccc2c1 | inactive
CNc1nc2c(C)cccn2c(=O)c1C=Nc1ccc(OC)cc1 | 98% (active)
CN(Cc1ccccc1)C(=O)CN(C)S(=O)(=O)c1ccc(Cl)cc1 | inactive
CN(C)c1ccc(/C=C2\N=C(c3cccc(I)c3)OC2=O)cc1 | inactive
CC1CCCC(C)N1C(=O)c1cccc2c1-c1ccccc1C2=O (centres undefined) | inactive
Fc1cccc(Cl)c1C1CC(c2ccccc2)Nc2ncnn21 (centres undefined) | inactive
Cn1c(=O)cc(SCC(=O)N2CCN(C(=O)c3ccco3)CC2)c2ccccc21 | inactive
Fc1ccccc1CSc1nnc2c(n1)OC(c1cccnc1)Nc1ccccc1-2 (centres undefined) | inactive
Cc1ccc(CNC(=O)c2ccc3nc4sc5c(c4c(=O)n3c2)CCCC5)cc1 | inactive
Cc1c(Cl)c([N+](=O)[O-])nn1CCCC(=O)Nc1cc(Cl)ccc1Cl | inactive
N#C/C(=C/c1ccc2c(c1)OCO2)c1nc(-c2cccc(Br)c2)cs1 | 30% (active)
